Compound activity (PubChem)
HSV replic up – enhancers of HSV replication in host cells, fold increase, host cell viability; HSV replication augmentation in cells; actives 0.005% (n = 220,000); maximum fold increase; in the data active means maximum fold increase above about 1.5; tested in PC3 cells
EP2 mod – EP2 receptor modulators, cAMP readout, primary screen, cell-based, HTRF cAMP, PGE2 stimulation. Prostaglandin E2 receptor EP2 subtype (Homo sapiens), P43116. EP2-expressing cells, cAMP HTRF FRET, PGE2 co-stimulation. induction, % at 25 µM. actives 0.83% (n = 260,000). AID 940, 2007;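 active means compounds whose cAMP rise, as percent of the full-agonist control response, exceeds 60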;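 further: rat C6 glioma line stably carrying human EP2 under a CMV promoter; the protocol text gives 20 µM as final concentration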
EP2 antag – human EP2 receptor antagonists, primary screen, TR-FRET cAMP, C6 glioma cells; Prostaglandin E2 receptor EP2 subtype (Homo sapiens), P43116; inhibition, % at 25 µM; C6 glioma cells expressing human EP2; cells stimulated with saturating PGE2; AID 1422, 2008; actives 0.52% (n = 260,000);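 active means percent inhibition above 40 after rounding to a whole number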;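 further: rat C6 glioma host cells with rolipram phosphodiesterase inhibitor present; the protocol text gives 20 µM as final concentration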
Pf gametocyte – late stage P. falciparum gametocyte viability inhibitors, primary screen, ATP luminescence, HTS | actives 0.065% (n = 150,000) | P. falciparum stage V gametocytes, 24 h | inhibition, % at 10.9 µM;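 active means inhibition above the mean plus 3 SD of compounds within the control limits, set per campaign, cut at about 38% in these data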
Furin inh – human furin inhibitors, primary screen, biochemical, fluorescence intensity. P09958. purified furin, fluorogenic substrate cleavage. inhibition, % at 20 µM or 30 µM. actives 0.061% (n = 220,000). AID 463115, 2010; in the data active means inhibition above about 25%
Target sequence (P09958 108-714 limits assumed): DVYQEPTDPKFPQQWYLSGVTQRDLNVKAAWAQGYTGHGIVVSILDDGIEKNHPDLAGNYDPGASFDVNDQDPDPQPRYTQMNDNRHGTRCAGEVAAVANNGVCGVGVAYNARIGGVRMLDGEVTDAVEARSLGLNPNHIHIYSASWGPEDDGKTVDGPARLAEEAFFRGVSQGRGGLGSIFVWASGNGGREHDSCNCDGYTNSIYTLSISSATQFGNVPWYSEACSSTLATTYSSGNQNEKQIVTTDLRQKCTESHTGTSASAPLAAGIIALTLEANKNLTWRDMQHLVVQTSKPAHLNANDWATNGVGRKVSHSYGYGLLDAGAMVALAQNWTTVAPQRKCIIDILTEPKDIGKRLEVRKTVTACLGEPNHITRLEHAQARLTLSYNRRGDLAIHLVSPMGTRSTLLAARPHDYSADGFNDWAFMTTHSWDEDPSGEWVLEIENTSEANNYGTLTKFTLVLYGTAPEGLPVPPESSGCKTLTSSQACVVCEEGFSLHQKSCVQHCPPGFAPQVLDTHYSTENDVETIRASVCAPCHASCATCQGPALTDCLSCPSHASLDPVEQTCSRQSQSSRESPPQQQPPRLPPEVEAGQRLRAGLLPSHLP
EP2 confirm – cAMP induction in EP2, EP4, beta2-AR and parental cells, confirmation, counter-screen for EP2 modulator project, cell-based, five parallel assays, C6 glioma, HEK293. shares compounds with EP2 mod. cAMP HTRF induction; plus low (about EC15) PGE2 agonist. calls only at 20 µM (by protocol). actives 47% (n = 1,300);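 active means cAMP induction above 50% in the main assay while under 30% in all four parallel counter assays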;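 further: rat C6 glioma cells stably expressing human EP2 receptor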
Each line names hits and unclear results; the compound was inactive in the other large screens (follow-up assays come after a bar, where shown). Compounds with a hit are over-represented: about 1.4% of the library has one in this group of screens.

Cc1cccc(OCc2nnc(SCC(=O)N3c4ccccc4CCc4ccccc43)o2)c1	none
Cc1ccccc1C(=O)Nc1nncs1	none (no result: Pf gametocyte)
Cc1c(NC(=O)c2cc3nc(-c4ccccc4)cc(C)n3n2)c(=O)n(-c2ccccc2)n1C	none
Cc1ccc(S(=O)(=O)c2ccc(Oc3cccc(C)c3)cc2)cc1	EP2 mod 77.7 (no result: Pf gametocyte) | EP2 confirm inactive
CCOc1ccccc1Cn1c(=O)oc2ccc(C)cc21	EP2 mod 76.7 | EP2 confirm active
Cc1cccc(C(=O)Nc2oc(-c3ccccc3)cc2C#N)c1	none
CCC(C)c1ccccc1NC(=O)C(C)NCCN(C)C (centres undefined)	none
Nc1n[nH]c2c1C1(CCCCC1)Cc1ccccc1-2	EP2 mod 74.0 (no result: Pf gametocyte) | EP2 confirm active
CC1(C)Cc2c(c(=S)nc(-c3ccccc3)n2Cc2cccnc2)CO1	none
CN(Cc1ccccc1)C(=O)c1[nH]cnc1C(=O)NCC(=O)OC(C)(C)C	none (no result: HSV replic up, EP2 mod, EP2 antag, Furin inh)
CC(Sc1nc2ccccc2n1C)C(=O)NC(c1ccccc1)c1ccccc1 (centres undefined)	EP2 mod 72.1 | EP2 confirm active
O=C(CSc1nc(C2CCCCC2)nc2ccccc12)NCc1ccco1	none
COc1ccc(-c2cc(C(F)(F)F)nc(NCc3ccco3)n2)cc1OC	EP2 mod 66.7 (no result: Pf gametocyte) | EP2 confirm active
CC(=O)n1c2ccccc2c2ccccc21	none (no result: Pf gametocyte)
Clc1ccc(Cn2nnc(-c3ccc(CN4CCOCC4)cc3)n2)cc1	none
COc1ccc(C(=O)/C(=C/O)N=Nc2ccc(F)cc2)cc1	EP2 mod 69 | EP2 confirm active
COc1cccc(-c2cc(C(=O)O)[nH]n2)c1	none (no result: Pf gametocyte)
O=C(Cc1c(Cl)cccc1Cl)Nc1cccnc1	none
Cc1noc(C)c1CSc1nc2ccccc2c(=O)n1-c1ccccc1	none | EP2 confirm inactive
Cc1onc(-c2ccccc2Cl)c1-c1nc(-c2ccncc2)no1	EP2 mod 65 (no result: Pf gametocyte) | EP2 confirm inactive
S=c1[nH]nc(-c2ccc3ccccc3n2)n1Cc1ccccc1	EP2 mod 74 | EP2 confirm inactive
C=CCC(NCc1ccccc1)c1ccc(Cl)cc1 (centres undefined)	EP2 mod 71.8 | EP2 confirm inactive
COc1ccc(Cc2n[nH]c(=S)n2Cc2ccccc2)cc1Cl	none (no result: Pf gametocyte) | EP2 confirm inactive
O=C(O)CCCn1cc(NC(=O)c2cccc(F)c2)cn1	none
COc1ccc(/C(O)=C2/C(=O)C(=O)N(Cc3cccnc3)C2c2ccc(OC)c(OC)c2)c(C)c1 (centres undefined)	none (no result: HSV replic up, Pf gametocyte, Furin inh)
Cc1cc(SC(C)C(=O)O)nc2ccccc12 (centres undefined)	EP2 mod 68 (no result: Pf gametocyte) | EP2 confirm inactive
C=C(C)C1Cc2c(C)nn(-c3cccc4ccccc34)c2C1 (centres undefined)	none (no result: Pf gametocyte)
CC1(C)Cc2nc3sc(C(=O)NCCCO)c(N)c3cc2CO1	none
CCOC(=O)C1=C(N)OC2=C(C(=O)CC(C)(C)C2)C1c1ccc(CC)s1 (centres undefined)	EP2 mod 72.8 (no result: HSV replic up) | EP2 confirm active
CC1CN(S(=O)(=O)N(C)C)CCN1S(=O)(=O)N(C)C (centres undefined)	none (no result: Pf gametocyte)
COc1ccc2c(COC(=O)c3n[nH]c4ccccc34)cc(=O)oc2c1	EP2 mod 75 (no result: Pf gametocyte) | EP2 confirm inactive
CCOc1ccc(OCC)c(NC(=O)CN2CCN(c3ccc(C)cc3C)CC2)c1	EP2 mod 78.6 (no result: HSV replic up, EP2 antag, Pf gametocyte) | EP2 confirm active
Cc1nnc(SCC(=O)NC2CCCCC2)n1C1CCCCC1	none (no result: Pf gametocyte) | EP2 confirm inactive
c1ccc(-c2nn3c(-c4ccccc4)nnc3s2)cc1	EP2 mod 73.5 | EP2 confirm active
CN(C)c1ccc(NC(=O)c2ccc([N+](=O)[O-])o2)cc1	none (no result: HSV replic up, Pf gametocyte, Furin inh)
CC(C)Cn1c(SCC(=O)Nc2ncccn2)nc2ccccc21	none
O=C(COc1ccccc1-c1ccccc1)c1ccccc1	none
O=S(=O)(Cc1ccccc1)N1CCCc2ccccc21	none
c1ccc(C2Nc3ccccc3Oc3ccccc32)cc1 (centres undefined)	EP2 mod 81.1 (no result: Pf gametocyte) | EP2 confirm inactive
CCN(CC)c1nc(C#N)nc(N(CC)CC)n1	EP2 mod 65.1 (no result: HSV replic up, EP2 antag, Pf gametocyte) | EP2 confirm inactive
CCCCc1nnc(SCCSc2nnc(CCCC)n2N)n1N	EP2 mod 81.1 | EP2 confirm inactive
Cc1ccc2nc(-c3ccc(Br)o3)oc(=O)c2c1	none (no result: Pf gametocyte)
C=CCn1c(SCc2c(C)noc2C)nc2ccccc2c1=O	EP2 mod 71 (no result: Pf gametocyte) | EP2 confirm inactive
Cc1ccc(S(=O)(=O)c2c(C)cc(C)nc2N2CCCCC2)cc1	EP2 mod 69.6 | EP2 confirm active
Cc1ccc2nc(N3CCC(C(=O)O)CC3)nc(-c3ccccc3)c2c1	EP2 mod 90.6 (no result: Pf gametocyte) | EP2 confirm inactive
COC(=O)c1sc2nc(N3CCCCC3)c3c(c2c1N)CCCC3	EP2 mod 74 (no result: Pf gametocyte) | EP2 confirm inactive
C=CCc1cccc2cc(C(=O)Nc3ccc(CC(=O)O)cc3)c(=O)oc12	none
CC(=O)Nc1ccc(OS(=O)(=O)c2ccccc2C)cc1	none
CCCCCc1ccc(-c2ccc(=O)[nH]n2)cc1	EP2 mod 89 (no result: HSV replic up, EP2 antag, Pf gametocyte) | EP2 confirm inactive
O=S(=O)(NCc1cccnc1)c1cccn1-c1ncc(C(F)(F)F)cc1Cl	none
C=CCSc1nc2ccccc2n1S(=O)(=O)c1ccc(Cl)cc1	EP2 mod 75.3 | EP2 confirm inactive
OC1(c2ccc(Cl)cc2)CN(c2ccccc2)C2=[N+]1CCS2 (centres undefined)	EP2 mod 67.8 | EP2 confirm active
CCN=c1scc(C)n1/N=C/c1cc(Br)c(O)c(Br)c1	none
Cc1ccc(N=Nc2c(N)[nH]n3c(=O)c4c(nc23)CCCC4)cc1	EP2 mod 81.5 (no result: HSV replic up, EP2 antag, Pf gametocyte) | EP2 confirm active
CC(=O)CSc1ncnc2sc3c(c12)CCC(C)C3 (centres undefined)	EP2 mod 60.6 | EP2 confirm inactive
COC(=O)c1cc2ccsc2n1Cc1cccc(F)c1	EP2 mod 66.6 | EP2 confirm active
NC(=O)c1ccccc1OCC(=O)O	none (no result: Pf gametocyte)
COc1ccc(-c2nc3ccccc3n2Cc2ccccc2)cc1	EP2 mod 68.5 (no result: Pf gametocyte) | EP2 confirm active
